The record followed here is PubChem BioAssay (NCI).

This is part of a sample that, as a whole, favours compounds with a hit. Of some 83,000 tested, about 20% had one in any assay.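 Values shown are percent growth following 48 h exposure of cells in 96-well plates to a single concentration of compound; below 10 was considered active.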 Values without a mark were called inactive. Activity calls are given as the source filed them.

The assay relates to HL-60(TB) leukemia. Description: NCI-60 one-dose screen, 48 h (100 = growth as untreated, 0 = no growth, -100 = all killed). To be noted: 10 µM unless noted.
Regarding `O=C(Nc1ccncc1)C(=O)c1cn(S(=O)(=O)c2cccc3ccccc23)c2ccccc12`, the growth is 64%. Turning to `COc1cc(C2CC(c3ccc(Cl)cc3)=NN2C(C)=O)ccc1Oc1ccnc2cc(Cl)ccc12` (stereo not given), the growth is 110%. In the case of `NC(=O)NCCO`, the growth was 109%.

As for `N=C(N)Sc1cccc[n+]1[O-]`, the growth is 27.8%. Under `C=CCC(O)C=C` (stereo not given) stands 101%. As for `COc1ccc(OC)c(/C=C/C(=O)N/N=C/c2ccc(Cl)cc2)c1`, the figure is 20.1%; as for `Cc1ccc(-c2nn(-c3ccccc3)cc2C=C2C(=O)ON=C2C(C)C)cc1`, -37.7% (active). Turning to `COc1ccc2nc(N=Nc3c(O)ccc4ccccc34)sc2c1`, the growth was 4.48% (active). Regarding `O=C1/C=C/[C@@H](O)[C@@H]2C[C@@H](O)C[C@H]2/C=C/CCC[C@H]([C@@H](O)CO)O1`, the growth was 101%. As for `CCCCCCSc1ncnc2nc[nH]c12`, the figure is 72.2%. For `O=C(CSCC(=O)N/N=C/c1ccccc1O)N/N=C\c1ccccc1O`, the growth was -32.8% (active). As for `Clc1ccc(N2N=C(c3cccc(Nc4ccncc4)c3)CC2c2ccc3c(c2)OCO3)cc1` (stereo not given), the growth was 22.5%.

With `O=S(=O)(CCN1CCOCC1)Nc1cncc(-c2ccc3ncnc(Nc4ccc(F)c(Cl)c4)c3c2)c1`, the growth was 110%. Take `COC(=O)c1ccc(C(=Nc2ccc(N(C)C(=O)CN3CCN(C)CC3)cc2)c2c(O)[nH]c3ccc(C(=O)OC)cc23)cc1`: the growth was 14.4%.

On to `COc1cc(/C=C/C(=O)c2cccc(-n3cc(-c4ccc(Cl)cc4)[nH]c3=O)c2)ccc1O`, for which the growth was -19.9% (active).

For `Cc1ccc(Oc2c(/C=N/NC(=O)Cn3c(=O)sc4ccccc43)c(C)nn2-c2ccccc2)cc1`, the growth was 4.2% (active).

As to `CC/C(Cc1ccccc1)=C(\c1ccc(OCCN2CCCCCC2)cc1)c1ccc(OC(=O)NCc2ccccc2)cc1`, the growth was 37%. As for `CCn1c(SCCc2ccccc2)nnc1-c1nn(-c2ccc(Cl)cc2Cl)c(-c2ccc(Cl)cc2)c1C`, the figure is 67.8%; as for `CNC(=O)c1cc(Oc2ccc3c(c2)sc2nc(-c4cc(C(F)(F)F)cc(C(F)(F)F)c4)cn23)ccn1`, 45.7%; as for `O=S(=O)(O)c1ccc2cc(O)ccc2c1`, 100%. As for `O=C1/C(=C/c2ccc(-c3ccccc3C(F)(F)F)o2)SC(=S)N1CCc1ccc(O)cc1`, the figure is 20.8%; as for `CCCc1cn(CC(=O)Nc2nc3ccccc3s2)nn1`, 101%. As for `CCOC(=O)c1cc(C(=O)c2ccc(F)cc2F)n2ccccc12`, the figure is 96.4%; as for `O=C1c2ccccc2C(=O)N1c1ccccc1`, 111%; as for `O=C(Cc1nc2ccc([N+](=O)[O-])cc2nc1CC(=O)c1ccccc1)c1ccccc1`, 31.5%.

On to `CCN1CCCC(Nc2cc(C)nc(/N=C(/N)Nc3ccc(Cl)c(Cl)c3)n2)C1` (stereo not given), for which the growth was -42.7% (active). As for `O=S(=O)(NCCCNc1nccc(-c2c(-c3ccc(F)cc3)nc3sccn23)n1)c1ccc2ccccc2c1`, the figure is 34.8%. Under `Cc1ccccc1NC(=O)Oc1ccc(Cl)cc1C(=O)c1ccccc1` stands 103%; under `COc1cc(OCc2cccc(-c3ccc4c(c3)OCCO4)c2C)cc(OC)c1C=O`, 64%; under `Cc1cc(N2CCN(CC(=O)Nc3ccc4c(ccn4Cc4ccccc4)c3)CC2)nc(N2CCOCC2)n1`, 87.3%. As for `O=c1nc(N2CCOCC2)oc2c(-c3cccc4ccccc34)cccc12`, the figure is 93.6%; as for `Cn1cc(-c2noc(-c3cn(C)c4ncccc34)n2)c2cc(Cl)ccc21`, 80.2%. In the case of `COP(=O)(OC)c1nnn(-c2cccc([N+](=O)[O-])c2)c1C`, the growth was 99.8%. `CCOC(=O)C(Cc1ccc(OC)cc1)C(=O)OCC`: the growth is 3.77% (active). As for `NS(=O)(=O)c1ccc(-n2nc(C(=O)N/N=C\c3ccc(F)cc3)cc2-c2ccc(Cl)cc2)cc1`, the figure is 121%; as for `NC(=O)CCC(C(=O)O)N1C(=O)c2ccc(O)cc2C1=O` (stereo not given), 134%; as for `COc1cc2c(Nc3ccc(S(N)(=O)=O)cc3)ncnc2c(OC)c1OC`, 91.5%. Regarding `Cc1ccccc1-n1nnc(C(=O)Nc2nc(-c3ccccc3)c(-c3ccccc3)s2)c1C`, the growth is 89.1% [50 µM]. For the compound `Nc1ccccc1-c1cc2c(c3c1[nH]c1ccccc13)CCCCC2`, the growth is 91.6%. For the compound `CN[C@@H]1C[C@H]2O[C@@](C)([C@@H]1OC)n1c3ccccc3c3c4c(c5c6ccccc6n2c5c31)C(=O)N[C@H]4O`, the growth is -40.8% (active).
